Experimental data from PubChem BioAssay (NCI).
Compounds without any hit were thinned out: in the full panel of roughly 83,000, 20% have a hit.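 A percent growth of 40 corresponds to 60% growth inhibition; 0 means no net growth; -100 means all cells died. Active threshold: below 10.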 Calls of active or inactive are those of the source.

What was measured:
Assay in all cases: NCI-60 one-dose screen, 48 h (100 = growth as untreated, 0 = no growth, -100 = all killed)
Settings in all cases: 10 µM unless noted
NCI-H23 lung = tested on: NCI-H23 lung
NCI-H322M lung = tested on: NCI-H322M lung
HOP-62 NSCLC = tested on: HOP-62 NSCLC
NCI-H460 lung = tested on: NCI-H460 lung
NCI-H522 lung = tested on: NCI-H522 lung
A549/ATCC NSCLC = tested on: A549/ATCC NSCLC
786-0 renal = tested on: 786-0 renal
COLO 205 colon = tested on: COLO 205 colon
DU-145 prostate = tested on: DU-145 prostate
K-562 leukemia = tested on: K-562 leukemia
MALME-3M melanoma = tested on: MALME-3M melanoma
MDA-MB-231 breast = tested on: MDA-MB-231 breast
RXF 393 renal = tested on: RXF 393 renal
SF-268 CNS = tested on: SF-268 CNS
SF-539 CNS = tested on: SF-539 CNS
UACC-257 melanoma = tested on: UACC-257 melanoma
M14 melanoma = tested on: M14 melanoma
HCT-15 colon = tested on: HCT-15 colon
SF-295 CNS = tested on: SF-295 CNS

| Structure (SMILES) | growth (NCI-H23 lung) | growth (NCI-H322M lung) | growth (HOP-62 NSCLC) | growth (NCI-H460 lung) | growth (NCI-H522 lung) | growth (A549/ATCC NSCLC) | growth (786-0 renal) | growth (COLO 205 colon) | growth (DU-145 prostate) | growth (K-562 leukemia) | growth (MALME-3M melanoma) | growth (MDA-MB-231 breast) | growth (RXF 393 renal) | growth (SF-268 CNS) | growth (SF-539 CNS) | growth (UACC-257 melanoma) | growth (M14 melanoma) | growth (HCT-15 colon) | growth (SF-295 CNS) |
| --- | --- | --- | --- | --- | --- | --- | --- | --- | --- | --- | --- | --- | --- | --- | --- | --- | --- | --- | --- |
| N#CCCN(CCO)c1ccccc1 | 104% (inactive) | 93.7% (inactive) | 95% (inactive) | 105% (inactive) | 80.6% (inactive) | 98.9% (inactive) | 96.2% (inactive) | 104% (inactive) | 116% (inactive) | 98.3% (inactive) | 96.8% (inactive) | 106% (inactive) | 105% (inactive) | 111% (inactive) | 104% (inactive) | 99.8% (inactive) | 102% (inactive) | 102% (inactive) | – |
| COc1c(C)c2c(c(O)c1C/C=C(\C)CCC(=O)OCCN1CCOCC1)C(=O)OC2 | 19.4% (inactive) | 33.2% (inactive) | 34.9% (inactive) | 2.48% (active) | -3.49% (active) | 5.79% (active) | 24.7% (inactive) | 38.1% (inactive) | 36.4% (inactive) | 25.5% (inactive) | 38.8% (inactive) | 37.9% (inactive) | 51.9% (inactive) | 28.9% (inactive) | 34.7% (inactive) | 7.21% (active) | 19.8% (inactive) | 15.5% (inactive) | 18.2% (inactive) |
| Cc1cc(C(=O)O)c(C)cc1C(=O)O | 107% (inactive) | 76.8% (inactive) | 93.5% (inactive) | 119% (inactive) | 96.5% (inactive) | 103% (inactive) | 101% (inactive) | 120% (inactive) | 120% (inactive) | 101% (inactive) | 89.5% (inactive) | 114% (inactive) | 116% (inactive) | 115% (inactive) | 113% (inactive) | 104% (inactive) | 101% (inactive) | 104% (inactive) | – |
| O=C1Nc2ccccc2C12Nc1cc(Cl)ccc1S2 (stereo not drawn) | 78.4% (inactive) | 87.1% (inactive) | 98.4% (inactive) | 87.5% (inactive) | 82.6% (inactive) | 98.7% (inactive) | 98.4% (inactive) | 98.3% (inactive) | 85.9% (inactive) | 39.7% (inactive) | 81.8% (inactive) | 85.4% (inactive) | 121% (inactive) | 87.8% (inactive) | 86.5% (inactive) | 138% (inactive) | 91.6% (inactive) | – | 78.8% (inactive) |
| CCN(CC)c1ccc(C(O)C2=CC(=O)c3ccccc3C2=O)cc1 (stereo not drawn) | -2.03% (active) | 25.2% (inactive) | -12.7% (active) | 7.97% (active) | -62.2% (active) | 47.6% (inactive) | 3.34% (active) | 21.6% (inactive) | 3.92% (active) | 2.86% (active) | -11.3% (active) | -51% (active) | -80.2% (active) | -30.9% (active) | -38.2% (active) | 9.28% (active) | 13.8% (inactive) | 30.3% (inactive) | – |
| Cc1ccc(NC(=O)COC(=O)c2ccc(S(=O)(=O)N3CCCCCC3)cc2)cc1 | 107% (inactive) | 131% (inactive) | – | 106% (inactive) | 96% (inactive) | 97.2% (inactive) | 103% (inactive) | – | 108% (inactive) | 103% (inactive) | 127% (inactive) | 101% (inactive) | 88.9% (inactive) | 94.6% (inactive) | 105% (inactive) | 94.3% (inactive) | 126% (inactive) | 105% (inactive) | 88.9% (inactive) |
